Test system: Neuro-2a
Assay: neurite formation score, plate-normalized to DMSO control mean 5.04 (score (0-8 scale)); higher = more or longer neurites
Conditions: 0.1 µM
Experimental: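 Neuro-2a mouse neuroblastoma cells in PLL-coated 96-well plates were pre-treated for 1 h in DMEM(+) with each kinase inhibitor at 0.1 µM, then switched to serum-free DMEM(-) with inhibitor to induce neurite outgrowth and fixed about 2-3 h later. Three blinded observers scored neurite formation from 0 (no neurites) to 8 (long neurites on almost all cells).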

Row | SMILES | neurite formation score
1 | O=c1[nH]c2ccc(Cl)cc2c(N[C@@H]2CN3CCC2CC3)c1-c1nc2ccccc2[nH]1 | 4.92
2 | COc1cc([C@@H]2c3cc4c(cc3[C@H](O)[C@H]3COC(=O)[C@@H]23)OCO4)cc(OC)c1OC | 2.38
3 | N#CC(C#N)=Cc1ccc(O)c(O)c1 | 5.38
4 | CC(C)(C)c1cc(C=C(C#N)C#N)cc(C(C)(C)C)c1O [Tyrphostin 9] | 4.92
5 | O=c1[nH]c2ccccc2n1C1CCN(Cc2ccc(-c3[nH]c4cc5ncnc5cc4nc3-c3ccccc3)cc2)CC1 [AKT inhibitor VIII] | 3.38
6 | CC(C)(C)c1cc(C=C(C#N)C#N)cc(Br)c1O | 5.04
7 | Cn1cc(C2=C(c3cn(C4CCN(Cc5ccccn5)CC4)c4ccccc34)C(=O)NC2=O)c2ccccc21 | 2.38
8 | COc1ccc(N(C(=O)Oc2c(C)cccc2C)c2ccnc(Nc3ccc(N4CCN(C)CC4)cc3)n2)c(OC)c1 | 5.08
9 | COc1ccc2c(c[n+](C)c3c4cc5c(cc4ccc23)OCO5)c1OC [Chelerythrine Chloride] | 4.04
10 | COC[C@H]1OC(=O)c2coc3c2[C@@]1(C)C1=C(C3=O)[C@@H]2CCC(=O)[C@@]2(C)C[C@H]1OC(C)=O [Wortmannin] | 4.58
11 | CCN1CCN(C(=O)Cc2ccc(Nc3ncc(F)c(Nc4ccc(C(=O)Nc5ccccc5Cl)cc4)n3)cc2)CC1 [Aurora A Inhibitor I] | 4.92
12 | Cc1ccccc1-n1c(Cn2cnc3c(N)ncnc32)nc2cccc(C)c2c1=O | 4.75
